In ChEMBL document CHEMBL1961873, “Compounds: GSK PKIS; Assays: Nanosyn kinase panel” (2012):

Experiments:
[1] = target: T1, Tyrosine-protein kinase ITK/TSK (Homo sapiens) (UniProt Q08881); settings: at 1 µM;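 also: values are mean percent inhibition of ITK from the GSK PKIS screen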
T1 sequence (whole entry): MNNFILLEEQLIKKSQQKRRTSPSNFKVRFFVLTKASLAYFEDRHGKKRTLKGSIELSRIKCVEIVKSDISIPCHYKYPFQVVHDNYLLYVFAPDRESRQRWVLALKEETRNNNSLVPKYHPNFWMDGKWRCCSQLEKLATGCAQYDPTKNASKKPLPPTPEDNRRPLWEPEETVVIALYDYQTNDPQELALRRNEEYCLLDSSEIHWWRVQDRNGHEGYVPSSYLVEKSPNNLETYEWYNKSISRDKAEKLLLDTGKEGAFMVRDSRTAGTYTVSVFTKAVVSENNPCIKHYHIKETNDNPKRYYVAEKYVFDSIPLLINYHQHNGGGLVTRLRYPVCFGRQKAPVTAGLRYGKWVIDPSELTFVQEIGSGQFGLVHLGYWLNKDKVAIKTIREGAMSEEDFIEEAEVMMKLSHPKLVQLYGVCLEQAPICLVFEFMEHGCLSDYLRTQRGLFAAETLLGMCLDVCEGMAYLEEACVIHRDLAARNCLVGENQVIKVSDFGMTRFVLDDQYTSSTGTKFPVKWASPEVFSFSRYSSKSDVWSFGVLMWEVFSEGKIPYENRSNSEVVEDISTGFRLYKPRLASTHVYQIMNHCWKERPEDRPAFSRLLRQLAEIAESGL

[2] = target: Tyrosine-protein kinase JAK1 (Homo sapiens) (UniProt P23458); settings: at 0.1 µM
[3] = target: Tyrosine-protein kinase JAK1 (Homo sapiens) (UniProt P23458); settings: at 1 µM
[4] = target: Tyrosine-protein kinase JAK2 (Homo sapiens) (UniProt O60674); settings: at 0.1 µM
[5] = target: Tyrosine-protein kinase JAK2 (Homo sapiens) (UniProt O60674); settings: at 1 µM
[6] = target: T2, Tyrosine-protein kinase JAK3 (Homo sapiens) (UniProt P52333); settings: at 0.1 µM
T2 sequence (whole entry): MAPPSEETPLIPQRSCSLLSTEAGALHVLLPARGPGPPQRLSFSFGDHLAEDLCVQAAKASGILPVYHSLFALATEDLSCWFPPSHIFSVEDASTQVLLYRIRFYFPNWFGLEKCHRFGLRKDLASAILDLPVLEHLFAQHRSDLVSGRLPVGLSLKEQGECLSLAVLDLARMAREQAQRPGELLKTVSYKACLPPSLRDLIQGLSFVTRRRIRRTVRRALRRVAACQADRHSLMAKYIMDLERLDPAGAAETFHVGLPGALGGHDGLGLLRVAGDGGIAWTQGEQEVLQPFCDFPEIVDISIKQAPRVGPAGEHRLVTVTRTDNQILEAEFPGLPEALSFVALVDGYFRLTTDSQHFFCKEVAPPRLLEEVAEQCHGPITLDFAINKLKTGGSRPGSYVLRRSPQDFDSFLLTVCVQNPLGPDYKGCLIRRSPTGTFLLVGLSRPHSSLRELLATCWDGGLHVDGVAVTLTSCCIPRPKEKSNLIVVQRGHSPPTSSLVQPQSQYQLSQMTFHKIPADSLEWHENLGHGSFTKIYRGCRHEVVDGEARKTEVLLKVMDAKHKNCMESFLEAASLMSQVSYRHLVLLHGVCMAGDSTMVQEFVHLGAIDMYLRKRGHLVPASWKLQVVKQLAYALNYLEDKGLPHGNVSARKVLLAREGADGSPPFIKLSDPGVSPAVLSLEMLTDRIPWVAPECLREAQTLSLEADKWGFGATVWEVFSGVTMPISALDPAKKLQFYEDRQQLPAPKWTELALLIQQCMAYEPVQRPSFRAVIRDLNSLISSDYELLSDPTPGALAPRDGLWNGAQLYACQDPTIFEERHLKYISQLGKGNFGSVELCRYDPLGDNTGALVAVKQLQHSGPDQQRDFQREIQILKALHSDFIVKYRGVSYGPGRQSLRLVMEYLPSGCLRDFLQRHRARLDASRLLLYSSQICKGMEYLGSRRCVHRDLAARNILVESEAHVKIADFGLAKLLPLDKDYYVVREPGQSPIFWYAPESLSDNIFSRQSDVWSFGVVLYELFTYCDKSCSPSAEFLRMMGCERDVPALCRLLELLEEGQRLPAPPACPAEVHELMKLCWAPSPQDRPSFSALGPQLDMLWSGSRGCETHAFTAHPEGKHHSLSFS

[7] = target: T2, Tyrosine-protein kinase JAK3 (Homo sapiens); settings: at 1 µM
[8] = target: Vascular endothelial growth factor receptor 2 (Homo sapiens) (UniProt P35968); settings: at 0.1 µM
[9] = target: Vascular endothelial growth factor receptor 2 (Homo sapiens) (UniProt P35968); settings: at 1 µM
[10] = target: Mast/stem cell growth factor receptor Kit (Homo sapiens) (UniProt P10721); settings: at 0.1 µM
[11] = target: Mast/stem cell growth factor receptor Kit (Homo sapiens) (UniProt P10721); settings: at 1 µM
[12] = test system: Mast/stem cell growth factor receptor Kit (Homo sapiens), P10721 [D816V]; settings: at 0.1 µM
[13] = test system: Mast/stem cell growth factor receptor Kit (Homo sapiens), P10721 [D816V]; settings: at 1 µM
[14] = test system: Mast/stem cell growth factor receptor Kit (Homo sapiens), P10721 [T670I]; settings: at 0.1 µM
[15] = test system: Mast/stem cell growth factor receptor Kit (Homo sapiens), P10721 [T670I]; settings: at 1 µM
[16] = test system: Mast/stem cell growth factor receptor Kit (Homo sapiens), P10721 [V560G]; settings: at 0.1 µM
[17] = test system: Mast/stem cell growth factor receptor Kit (Homo sapiens), P10721 [V560G]; settings: at 1 µM
[18] = target: Tyrosine-protein kinase Lck (Homo sapiens) (UniProt P06239); settings: at 0.1 µM
[19] = target: Tyrosine-protein kinase Lck (Homo sapiens) (UniProt P06239); settings: at 1 µM
[20] = target: Leukocyte tyrosine kinase receptor (Homo sapiens) (UniProt P29376); settings: at 0.1 µM
Leukocyte tyrosine kinase receptor (Homo sapiens), sequence (P29376 whole entry): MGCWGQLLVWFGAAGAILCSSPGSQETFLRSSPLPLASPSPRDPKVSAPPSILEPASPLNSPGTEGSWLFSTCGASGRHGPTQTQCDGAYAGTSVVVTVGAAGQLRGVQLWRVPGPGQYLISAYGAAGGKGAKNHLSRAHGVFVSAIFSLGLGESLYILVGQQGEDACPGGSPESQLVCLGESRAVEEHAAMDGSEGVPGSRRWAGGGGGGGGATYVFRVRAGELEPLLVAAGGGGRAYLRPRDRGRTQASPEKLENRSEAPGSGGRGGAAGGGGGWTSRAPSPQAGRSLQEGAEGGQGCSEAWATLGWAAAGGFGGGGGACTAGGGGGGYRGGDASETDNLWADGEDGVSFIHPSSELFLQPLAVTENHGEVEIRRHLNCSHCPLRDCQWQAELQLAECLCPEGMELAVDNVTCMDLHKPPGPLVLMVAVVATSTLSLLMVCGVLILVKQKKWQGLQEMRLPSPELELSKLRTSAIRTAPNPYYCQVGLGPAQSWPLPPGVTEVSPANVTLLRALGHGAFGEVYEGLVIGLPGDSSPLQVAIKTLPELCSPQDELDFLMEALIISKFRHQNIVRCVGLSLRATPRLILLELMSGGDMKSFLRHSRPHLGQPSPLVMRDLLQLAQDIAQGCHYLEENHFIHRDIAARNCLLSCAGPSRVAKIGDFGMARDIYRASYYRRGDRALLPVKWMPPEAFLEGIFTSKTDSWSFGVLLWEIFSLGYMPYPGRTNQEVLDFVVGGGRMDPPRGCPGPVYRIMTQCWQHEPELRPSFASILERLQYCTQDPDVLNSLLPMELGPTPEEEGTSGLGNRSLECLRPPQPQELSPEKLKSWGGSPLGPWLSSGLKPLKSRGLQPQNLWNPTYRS

Tyrosine-protein kinase Lck (Homo sapiens), sequence (P06239 2-509 limits assumed): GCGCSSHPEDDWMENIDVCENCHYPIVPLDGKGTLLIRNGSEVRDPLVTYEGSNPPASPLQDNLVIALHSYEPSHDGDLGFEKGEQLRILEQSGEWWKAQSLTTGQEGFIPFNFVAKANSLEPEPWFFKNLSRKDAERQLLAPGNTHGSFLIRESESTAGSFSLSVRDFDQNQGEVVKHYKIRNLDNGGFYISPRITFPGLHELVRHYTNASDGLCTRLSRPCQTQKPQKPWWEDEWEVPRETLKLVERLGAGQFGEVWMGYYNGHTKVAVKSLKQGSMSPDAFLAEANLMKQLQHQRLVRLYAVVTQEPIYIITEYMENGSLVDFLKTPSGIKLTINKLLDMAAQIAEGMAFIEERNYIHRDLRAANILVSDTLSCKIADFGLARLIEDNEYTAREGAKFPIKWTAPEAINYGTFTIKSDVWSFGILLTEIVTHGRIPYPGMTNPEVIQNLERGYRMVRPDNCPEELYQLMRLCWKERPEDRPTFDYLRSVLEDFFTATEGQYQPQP
Tyrosine-protein kinase JAK1 (Homo sapiens), sequence (P23458 whole entry): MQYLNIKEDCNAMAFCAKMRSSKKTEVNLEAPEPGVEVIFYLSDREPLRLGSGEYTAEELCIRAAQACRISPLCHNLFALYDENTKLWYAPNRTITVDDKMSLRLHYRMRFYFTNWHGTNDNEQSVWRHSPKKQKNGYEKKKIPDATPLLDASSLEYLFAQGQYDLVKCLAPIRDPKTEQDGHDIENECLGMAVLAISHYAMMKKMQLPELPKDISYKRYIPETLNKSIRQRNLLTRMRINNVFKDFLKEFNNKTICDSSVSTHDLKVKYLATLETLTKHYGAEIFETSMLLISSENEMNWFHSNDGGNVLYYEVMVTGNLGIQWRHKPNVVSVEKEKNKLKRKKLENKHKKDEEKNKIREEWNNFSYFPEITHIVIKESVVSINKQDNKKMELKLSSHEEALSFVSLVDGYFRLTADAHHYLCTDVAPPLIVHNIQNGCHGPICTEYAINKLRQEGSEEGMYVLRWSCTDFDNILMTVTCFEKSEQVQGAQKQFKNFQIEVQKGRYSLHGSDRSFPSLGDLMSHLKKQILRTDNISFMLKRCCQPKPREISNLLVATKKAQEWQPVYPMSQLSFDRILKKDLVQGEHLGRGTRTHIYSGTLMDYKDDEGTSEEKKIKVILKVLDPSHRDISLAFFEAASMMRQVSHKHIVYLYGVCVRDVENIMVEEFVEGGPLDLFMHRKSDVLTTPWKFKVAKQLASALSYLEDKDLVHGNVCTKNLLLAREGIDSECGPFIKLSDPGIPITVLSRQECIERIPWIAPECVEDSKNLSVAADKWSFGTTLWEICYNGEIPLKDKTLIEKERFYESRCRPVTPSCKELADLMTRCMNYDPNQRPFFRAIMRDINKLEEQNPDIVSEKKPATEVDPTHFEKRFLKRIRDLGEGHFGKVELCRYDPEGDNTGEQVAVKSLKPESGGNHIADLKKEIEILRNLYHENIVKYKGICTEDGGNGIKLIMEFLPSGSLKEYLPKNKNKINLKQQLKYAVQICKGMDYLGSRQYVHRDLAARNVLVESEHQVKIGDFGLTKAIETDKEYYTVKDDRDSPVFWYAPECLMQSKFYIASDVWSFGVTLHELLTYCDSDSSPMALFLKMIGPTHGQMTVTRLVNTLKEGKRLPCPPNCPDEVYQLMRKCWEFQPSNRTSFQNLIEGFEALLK
Mast/stem cell growth factor receptor Kit (Homo sapiens), P10721 [T670I], sequence (P10721 whole entry T670I): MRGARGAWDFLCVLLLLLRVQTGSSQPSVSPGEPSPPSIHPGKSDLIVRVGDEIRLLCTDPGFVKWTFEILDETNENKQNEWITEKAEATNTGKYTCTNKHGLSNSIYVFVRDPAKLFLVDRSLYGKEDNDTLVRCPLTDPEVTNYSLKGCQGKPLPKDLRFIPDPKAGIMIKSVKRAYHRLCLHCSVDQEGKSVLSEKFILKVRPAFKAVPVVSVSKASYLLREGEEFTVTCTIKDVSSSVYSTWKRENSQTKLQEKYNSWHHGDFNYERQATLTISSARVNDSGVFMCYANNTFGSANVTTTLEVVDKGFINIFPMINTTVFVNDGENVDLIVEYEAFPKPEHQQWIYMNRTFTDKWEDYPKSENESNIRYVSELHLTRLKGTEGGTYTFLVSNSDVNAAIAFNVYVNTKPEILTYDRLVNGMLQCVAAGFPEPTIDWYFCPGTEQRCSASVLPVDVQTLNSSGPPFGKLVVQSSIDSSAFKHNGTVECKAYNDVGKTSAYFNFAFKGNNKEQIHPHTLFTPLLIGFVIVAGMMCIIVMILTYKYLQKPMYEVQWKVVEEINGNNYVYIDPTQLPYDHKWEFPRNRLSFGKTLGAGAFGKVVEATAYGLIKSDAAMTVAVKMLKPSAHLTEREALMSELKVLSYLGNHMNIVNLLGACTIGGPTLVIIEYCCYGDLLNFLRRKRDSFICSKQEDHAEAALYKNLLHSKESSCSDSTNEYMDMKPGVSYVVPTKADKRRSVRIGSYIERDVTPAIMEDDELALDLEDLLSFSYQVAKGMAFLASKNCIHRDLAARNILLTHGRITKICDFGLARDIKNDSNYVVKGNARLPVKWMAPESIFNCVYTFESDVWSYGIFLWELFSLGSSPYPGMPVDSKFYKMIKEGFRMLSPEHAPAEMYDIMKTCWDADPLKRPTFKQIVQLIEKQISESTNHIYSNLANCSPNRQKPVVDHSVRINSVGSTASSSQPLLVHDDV
Vascular endothelial growth factor receptor 2 (Homo sapiens), sequence (P35968 whole entry): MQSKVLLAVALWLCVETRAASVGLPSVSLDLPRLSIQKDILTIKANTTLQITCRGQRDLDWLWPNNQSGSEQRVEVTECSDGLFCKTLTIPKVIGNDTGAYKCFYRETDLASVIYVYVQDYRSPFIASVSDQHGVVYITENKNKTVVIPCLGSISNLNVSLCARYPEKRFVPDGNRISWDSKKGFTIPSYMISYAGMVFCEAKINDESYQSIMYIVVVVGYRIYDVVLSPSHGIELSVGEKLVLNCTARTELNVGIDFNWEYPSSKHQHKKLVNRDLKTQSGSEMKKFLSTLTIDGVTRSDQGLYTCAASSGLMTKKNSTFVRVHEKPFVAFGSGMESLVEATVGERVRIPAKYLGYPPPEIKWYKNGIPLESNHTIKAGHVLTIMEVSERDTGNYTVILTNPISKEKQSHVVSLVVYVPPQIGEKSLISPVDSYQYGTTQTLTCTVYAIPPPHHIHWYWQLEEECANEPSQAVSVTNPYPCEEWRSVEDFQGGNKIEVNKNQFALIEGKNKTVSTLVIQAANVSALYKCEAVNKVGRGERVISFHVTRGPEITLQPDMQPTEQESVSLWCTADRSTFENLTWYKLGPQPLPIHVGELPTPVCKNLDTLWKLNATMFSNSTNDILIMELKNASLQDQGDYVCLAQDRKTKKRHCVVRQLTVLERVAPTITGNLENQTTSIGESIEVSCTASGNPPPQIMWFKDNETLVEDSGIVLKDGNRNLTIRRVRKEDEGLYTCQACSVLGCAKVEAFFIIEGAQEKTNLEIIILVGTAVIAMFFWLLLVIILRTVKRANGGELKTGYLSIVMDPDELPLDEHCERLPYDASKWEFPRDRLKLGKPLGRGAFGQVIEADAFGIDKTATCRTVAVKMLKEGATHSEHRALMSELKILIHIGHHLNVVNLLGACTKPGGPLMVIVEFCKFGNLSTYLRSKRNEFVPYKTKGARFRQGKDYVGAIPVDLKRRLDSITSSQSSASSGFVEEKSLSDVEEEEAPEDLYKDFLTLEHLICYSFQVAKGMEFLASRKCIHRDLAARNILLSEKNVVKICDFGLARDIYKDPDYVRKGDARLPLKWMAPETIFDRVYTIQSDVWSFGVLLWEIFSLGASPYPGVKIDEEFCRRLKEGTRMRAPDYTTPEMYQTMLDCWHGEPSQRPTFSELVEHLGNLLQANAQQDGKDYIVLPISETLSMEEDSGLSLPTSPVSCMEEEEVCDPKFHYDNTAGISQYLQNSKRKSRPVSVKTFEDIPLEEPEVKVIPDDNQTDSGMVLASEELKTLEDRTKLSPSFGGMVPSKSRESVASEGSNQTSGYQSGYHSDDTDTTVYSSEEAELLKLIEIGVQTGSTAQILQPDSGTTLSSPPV
Mast/stem cell growth factor receptor Kit (Homo sapiens), sequence (P10721 whole entry): as the sequence (P10721 whole entry T670I) above, with I670T counted along it
Mast/stem cell growth factor receptor Kit (Homo sapiens), P10721 [V560G], sequence (P10721 whole entry V560G): as the sequence (P10721 whole entry T670I) above, with V560G, I670T counted along it
Mast/stem cell growth factor receptor Kit (Homo sapiens), P10721 [D816V], sequence (P10721 whole entry D816V): as the sequence (P10721 whole entry T670I) above, with I670T, D816V counted along it

Structure (SMILES)	inhibition [1]	inhibition [2]	inhibition [3]	inhibition [4]	inhibition [5]	inhibition [6]	inhibition [7]	inhibition [8]	inhibition [9]	inhibition [10]	inhibition [11]	inhibition [12]	inhibition [13]	inhibition [14]	inhibition [15]	inhibition [16]	inhibition [17]	inhibition [18]	inhibition [19]	inhibition [20]
O=C(Nc1n[nH]c2nc(-c3ccco3)c(Br)cc12)C1CC1	23.7%	2.41%	-1.14%	1.5%	1.59%	-1.04%	1.18%	5.71%	15.5%	6.02%	4.71%	4%	-1.99%	2.25%	1.3%	1.23%	1.62%	1.39%	6.71%	1.93%
CCCN1CCC=C(c2ccc(Nc3nc(Nc4ccccc4C(N)=O)c4cc[nH]c4n3)c(C)c2)C1	7.61%	2.14%	3.46%	2.19%	2.74%	-1.04%	0.49%	0.98%	17.7%	4.24%	11.6%	7.12%	3.39%	4.53%	0.85%	-4.87%	-3.21%	4.63%	7.36%	79.4%
CS(=O)(=O)Nc1ccc(N/C=C2\C(=O)Nc3ccccc32)cc1	3.61%	0.26%	5.33%	-0.93%	1.03%	0.43%	8.16%	6.66%	46.7%	17.6%	86.6%	-1.84%	-0.2%	7.79%	61.3%	4.08%	20.4%	-0.69%	5.83%	0.19%
c1cnn2ncc(-c3ccnc(Nc4ccc5c(c4)OCCO5)n3)c2c1	5.82%	8.27%	19.7%	2.1%	20.6%	1.94%	46%	9.54%	37.4%	95%	106%	3.21%	9.72%	49.2%	93.3%	38.1%	83.5%	3.28%	9.06%	6.2%
COc1ccc(-c2coc3ncnc(N)c23)cc1	1.48%	0.98%	2.67%	1.71%	2.08%	-1.56%	2.35%	6.15%	9%	5.17%	21.7%	5.53%	-0.06%	3.49%	1.89%	2.72%	7.39%	1.13%	6.38%	3.02%
COc1ccc(COc2ccc(Cc3cnc(N)nc3N)cc2OC)cc1	2.31%	3.77%	-0.05%	1.99%	4.19%	2.12%	3.61%	6.02%	9.65%	1.04%	7.39%	-2.58%	-2.51%	-2.93%	-3.14%	5.62%	8.16%	0.03%	2.78%	-1.03%
CCn1c(-c2nonc2N)nc2c(C#CC(C)(C)O)nc(CN3CCCC3)cc21	0.72%	1.82%	3.25%	0.37%	-0.34%	0.46%	1.49%	5.26%	20.1%	-3.09%	0.93%	-0.84%	1.18%	-0.82%	-3.13%	1.79%	4.31%	-0.53%	1.3%	0.56%
O=C1NC(=O)C(c2ccc(Cl)cc2)=C1Nc1ccc(Cl)c(C(=O)O)c1	0.04%	-3.25%	-7.51%	-0.25%	-0.22%	0.01%	2.64%	4.84%	9.16%	-0.92%	-0.38%	-3.8%	-3.02%	-0.88%	-1.49%	2.75%	8.56%	-0.44%	0.35%	-1.15%
CS(=O)(=O)CCNCc1nc(-c2ccc3ncnc(Nc4ccc(F)c(Cl)c4)c3c2)cs1	0.89%	2.86%	4.25%	0.34%	4.99%	-0.02%	3.43%	9.85%	18.5%	3.87%	5.11%	3.12%	2.42%	1.78%	2.83%	10.4%	10.7%	3.91%	20%	2.39%
O=C1NC(=O)C(N2CCc3ccccc32)=C1c1ccc(Cl)cc1	2.44%	1.13%	0.25%	1.54%	2.81%	-1.28%	1.36%	12.4%	14.6%	6.61%	12%	2.68%	2.43%	3.14%	3.85%	7%	3.94%	1.6%	4.29%	2.8%
CCn1c(-c2nonc2N)nc2cnc(Oc3cccc(NC(=O)c4ccc(OCCN5CCOCC5)cc4)c3)cc21	0.94%	4.42%	12.1%	5.74%	1.29%	0.31%	-0.45%	5.67%	7.83%	5.45%	3.53%	2.71%	-0.34%	2.87%	4.8%	-1.11%	2.85%	0.98%	4.63%	2.7%
Nc1nc(-c2ccccn2)c(-c2ccc3ncccc3n2)s1	2.48%	0.52%	4.22%	-0.07%	2%	-1.07%	-0.57%	3.52%	8.02%	3.79%	3.6%	3.62%	4.08%	4.81%	3.16%	-2.5%	2.06%	0.48%	0.19%	2.47%
Nc1nc(-c2ccc3c(c2)C(=Cc2cc(Br)c(O)c(Br)c2)C(=O)N3)cs1	1.31%	0.76%	-0.48%	-0.72%	-1.87%	1.19%	2.02%	1.8%	11.3%	-0.22%	3.41%	0.19%	-1.02%	-2.39%	-1.52%	3.52%	1.96%	-1.54%	4.41%	1.87%
